From PubChem BioAssay (Tox21)
Results filed as inconclusive are left out. Activity calls are given as the source filed them. Unless noted, the call rests on the fitted dose curve; in most records, active means well fitted curve in the direction sought with a large enough effect in the repeat runs; inconclusive means weak or mixed curves; inactive means no such curve, though single readings can be large; an effect the other way counts as inactive or inconclusive.

How the values were obtained:
[1] = A CellTox Green Cytotoxicity Assay to monitor cytotoxicity in HepG2 cells - 8 hour (AID 1224890); further: nearly all actives have a fitted effect of over 45% in size; further: potency means the concentration at half of the fitted maximal effect
Outline: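 Cells and non-lytic dye reagent are dispensed together (600 HepG2 cells/well) and incubated 5 h before DMSO compound transfer. Kinetic fluorescence is then recorded in the same wells during 40 h at 37 C.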

[2] = qHTS assay to identify small molecule antagonists of the androgen receptor (AR) signaling pathway using the MDA cell line in the presence of 0.5 nM R1881 - cell viability counter screen (AID 1259242); further: nearly all actives have a fitted effect of over 45% in size
Outline: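 Steps: plate MDA-kb2 cells, rest 5 hr at 37C without CO2; pin in compounds in DMSO; add R1881 to 0.5 nM final; incubate 16 hr; add CellTiter-Fluor, 30 min; read fluorescence.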

[3] = target: Androgen receptor (Homo sapiens) (UniProt P10275); assay: qHTS assay to identify small molecule antagonists of the androgen receptor (AR) signaling pathway using the MDA cell line in the presence of 0.5 nM R1881 (AID 1259243); further: nearly all actives have a fitted effect of over 50% in size; further: potency means the concentration at half of the fitted maximal effect
Sequence of Androgen receptor (Homo sapiens) (P10275 whole entry, looked up): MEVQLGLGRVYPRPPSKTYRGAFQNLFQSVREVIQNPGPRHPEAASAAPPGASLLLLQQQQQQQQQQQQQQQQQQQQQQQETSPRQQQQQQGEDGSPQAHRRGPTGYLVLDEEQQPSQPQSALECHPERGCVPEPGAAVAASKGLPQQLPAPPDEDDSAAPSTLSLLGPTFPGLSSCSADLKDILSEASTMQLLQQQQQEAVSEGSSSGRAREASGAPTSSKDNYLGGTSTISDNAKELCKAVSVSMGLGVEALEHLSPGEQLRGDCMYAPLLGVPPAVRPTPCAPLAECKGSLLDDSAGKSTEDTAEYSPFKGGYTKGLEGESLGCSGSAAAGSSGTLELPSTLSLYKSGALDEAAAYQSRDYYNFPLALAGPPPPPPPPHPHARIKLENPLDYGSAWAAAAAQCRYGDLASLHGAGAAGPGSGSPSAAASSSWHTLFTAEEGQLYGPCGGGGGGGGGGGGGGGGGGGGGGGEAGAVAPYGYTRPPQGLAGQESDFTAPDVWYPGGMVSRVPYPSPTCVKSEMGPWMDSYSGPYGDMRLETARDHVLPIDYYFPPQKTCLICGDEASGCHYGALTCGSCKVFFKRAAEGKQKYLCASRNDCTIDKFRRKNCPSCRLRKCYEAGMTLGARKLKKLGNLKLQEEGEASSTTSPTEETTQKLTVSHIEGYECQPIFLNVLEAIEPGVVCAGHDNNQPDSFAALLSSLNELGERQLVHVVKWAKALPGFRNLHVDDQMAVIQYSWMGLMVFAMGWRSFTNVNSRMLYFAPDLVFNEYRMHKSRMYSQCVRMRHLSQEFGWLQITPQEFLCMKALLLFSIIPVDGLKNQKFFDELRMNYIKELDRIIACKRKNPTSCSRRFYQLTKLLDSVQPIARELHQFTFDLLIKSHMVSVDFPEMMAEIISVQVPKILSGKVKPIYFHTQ
Outline: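 Stably transfected MDA-kb2 cells express luciferase from an MMTV promoter bearing both AR and GR response elements. Compounds plus 0.5 nM R1881 (final) were incubated 16 hr at 37C without CO2, then luminescence measured.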

[4] = target: Estrogen receptor (Homo sapiens) (UniProt P03372); assay: qHTS assay to identify small molecule antagonists of the estrogen receptor alpha (ER-alpha) signaling pathway using the BG1 cell line in the presence of 0.1 nM 17-beta-estradiol (AID 1259244); further: nearly all actives have a fitted effect of over 50% in size
Sequence of Estrogen receptor (Homo sapiens) (P03372 whole entry, looked up): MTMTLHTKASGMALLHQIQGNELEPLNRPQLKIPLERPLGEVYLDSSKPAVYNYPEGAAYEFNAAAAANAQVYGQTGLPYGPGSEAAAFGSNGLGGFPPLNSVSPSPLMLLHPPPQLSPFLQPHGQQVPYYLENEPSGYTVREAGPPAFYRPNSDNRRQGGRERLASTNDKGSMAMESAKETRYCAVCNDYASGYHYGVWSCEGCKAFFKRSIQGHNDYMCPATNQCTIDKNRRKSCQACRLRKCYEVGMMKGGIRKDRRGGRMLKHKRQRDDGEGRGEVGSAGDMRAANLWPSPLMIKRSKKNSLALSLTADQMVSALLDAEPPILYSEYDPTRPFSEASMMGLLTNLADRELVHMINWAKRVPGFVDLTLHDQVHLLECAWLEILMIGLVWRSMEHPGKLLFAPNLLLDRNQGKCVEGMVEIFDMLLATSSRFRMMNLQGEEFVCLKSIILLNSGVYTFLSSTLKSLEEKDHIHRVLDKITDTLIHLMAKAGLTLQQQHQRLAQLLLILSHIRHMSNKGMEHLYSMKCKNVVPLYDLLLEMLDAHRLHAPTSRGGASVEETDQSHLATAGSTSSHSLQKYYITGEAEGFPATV
Outline: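 Antagonist mode: compounds in DMSO are pinned onto VM7Luc4E2 reporter cells, 0.1 nM final 17beta-estradiol is added, and after 22 h at 37C luciferase luminescence is measured with ONE-Glo.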

[5] = qHTS assay to identify small molecule HDAC inhibitors (AID 1259364);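 further: wild-type HCT-116 cells with endogenous class I/II HDAC activity; top concentration of the series differs between compounds; nearly all actives have a fitted effect of over 45% in size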
Outline: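 Cells (HCT-116, wild type) are seeded at 1,500 per well, incubated overnight, treated with compound in DMSO for 2 hr, then developed with HDAC-Glo I/II reagent for 30 min at room temperature.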

[6] = qHTS assay to identify small molecule HDAC inhibitors - cell viability counter screen (AID 1259365); further: series mostly up to about 92 µM; nearly all actives have a fitted effect of over 50% in size
Outline: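 HCT-116 wild-type, overnight attachment; 2hr drug exposure, 37C; CellTiter-Glo luminescent ATP readout after 30min RT.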

[7] = qHTS assay to identify small molecule agonists of the sonic hedgehog signaling (Shh) pathway - cell viability counter screen (AID 1259366); further: nearly all actives have a fitted effect of over 50% in size; further: potency means the concentration at half of the fitted maximal effect
Outline: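 Compounds in DMSO were pin-transferred onto 3T3 Gli1-Luc cells that had settled 4hr; plates then stood 24hr at 37C and 5% CO2. One hour before the end, CellTiter-Fluor was added and fluorescence recorded.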

[8] = qHTS assay to identify small molecule antagonists of the sonic hedgehog signaling (Shh) pathway - cell viability counter screen (AID 1259367); further: nearly all actives have a fitted effect of over 55% in size; further: potency means the concentration at half of the fitted maximal effect
Outline: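 Viability was read by CellTiter-Fluor fluorescence in the same wells, reagent added 23 hr into compound treatment and incubated 1 hr at 37C. The 3T3 Gli1-Luc reporter cells (2,000/well) received conditioned medium after compound and ran 24 hr.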

[9] = qHTS assay to identify small molecule agonists of the sonic hedgehog signaling (Shh) pathway (AID 1259368; calls by dose curve;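 further: NIH/3T3-derived 3T3Gli1-Luc cells carrying a stable Gli1-driven firefly luciferase reporter; series mostly up to about 92 µM; nearly all actives have a fitted effect of over 15% in size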)
Outline: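 Cells of a mouse NIH/3T3 clone stably expressing luciferase under the Gli1 transcriptional response element are exposed to test chemicals for 24 hr at 37 C. Pathway activation is detected as a rise in luminescence.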

[10] = qHTS assay to identify small molecule antagonists of the sonic hedgehog signaling (Shh) pathway (AID 1259369; calls by dose curve; further: nearly all actives have a fitted effect of over 45% in size; further: potency means the concentration at half of the fitted maximal effect)
Outline: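 Cells are plated and held 4hr at 37 C, compounds (DMSO) are pinned in, conditioned medium is added to stimulate the pathway, and after 24hr luciferase reagent is added for 30min before luminescence is read.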

[11] = target: Estrogen receptor beta (Homo sapiens) (UniProt Q92731); assay: qHTS assay to identify small molecule agonists of the estrogen receptor beta (ER-beta) signaling pathway (AID 1259377; active means well fitted activation curve with a large enough effect in the signal ratio in the repeat runs, not every such curve was filed as active; the % refers to the signal ratio)
Sequence of Estrogen receptor beta (Homo sapiens) (Q92731 whole entry, looked up): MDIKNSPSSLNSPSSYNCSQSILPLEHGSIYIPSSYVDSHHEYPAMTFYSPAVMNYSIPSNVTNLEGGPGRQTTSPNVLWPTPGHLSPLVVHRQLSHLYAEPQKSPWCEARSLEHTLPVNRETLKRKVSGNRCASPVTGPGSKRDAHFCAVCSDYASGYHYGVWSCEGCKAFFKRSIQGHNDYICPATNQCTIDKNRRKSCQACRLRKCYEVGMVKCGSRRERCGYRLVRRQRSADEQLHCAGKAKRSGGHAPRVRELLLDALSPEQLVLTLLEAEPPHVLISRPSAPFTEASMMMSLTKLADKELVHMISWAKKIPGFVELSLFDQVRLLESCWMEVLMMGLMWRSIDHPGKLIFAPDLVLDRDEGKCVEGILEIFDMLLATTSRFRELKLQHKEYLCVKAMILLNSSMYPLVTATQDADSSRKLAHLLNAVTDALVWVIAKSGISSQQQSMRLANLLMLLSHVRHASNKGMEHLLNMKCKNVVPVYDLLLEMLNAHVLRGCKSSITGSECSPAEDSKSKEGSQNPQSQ
Outline: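 qHTS in ER-beta-UAS-bla HEK293T cells: 6 hr settling, then 16 hr compound at 37C, then LiveBLAzer substrate 2 h at RT before fluorescence reading.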

[12] = target: Estrogen receptor beta (Homo sapiens) (UniProt Q92731); assay: qHTS assay to identify small molecule antagonists of the estrogen receptor beta (ER-beta) signaling pathway (AID 1259378; active means well fitted inhibition curve with a large enough effect in the signal ratio in the repeat runs, not every such curve was filed as active; the % refers to the signal ratio)
Outline: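 Antagonist mode: compounds added to beta-lactamase reporter HEK293T ER-beta-UAS cells stimulated with E2 (1nM final), 16 hr at 37C. LiveBLAzer B/G FRET substrate, 2 hours room temperature, fluorescence read-out.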

[13] = qHTS assay to identify small molecule agonists of the estrogen receptor beta (ER-beta) signaling pathway - cell viability counter screen (AID 1259380); further: nearly all actives have a fitted effect of over 30% in size; further: potency means the concentration at half of the fitted maximal effect
Outline: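 Cytotoxicity is measured in parallel with the reporter screen: after 16 hr compound exposure at 37C and a 2 hr LiveBLAzer step, CellTiter-Glo is added to the same ER-beta-UAS-bla HEK293T wells and luminescence read after 30 min.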

[14] = target: Androgen receptor (Homo sapiens) (UniProt P10275); assay: qHTS assay to identify small molecule agonists of the androgen receptor (AR) signaling pathway in the presence of an antagonist (AID 1259381; calls by dose curve; further: nearly all actives have a fitted effect of over 15% in size)
Outline: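 Agonist-mode confirmation screen: human MDA-kb2 cells stably expressing luciferase under an MMTV promoter bearing AR and GR response elements, co-treated with 3.0uM nilutamide (final). Luminescence measured after 16hr compound incubation.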

[15] = qHTS assay to identify small molecule antagonists of the estrogen receptor beta (ER-beta) signaling pathway - cell viability counter screen (AID 1259382);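 further: HEK293T cells carrying ER-beta-UAS-bla reporter stimulated with estradiol; series mostly up to about 92 µM; nearly all actives have a fitted effect of over 55% in size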
Outline: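 Cytotoxicity counter screen multiplexed with the beta-lactamase antagonist assay: GripTite HEK293T ER-beta-bla cells were treated 16 hr with test chemicals in the presence of 1nM 17-beta-estradiol, and viability was measured by CellTiter-Glo.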

[16] = target: Estrogen receptor (Homo sapiens) (UniProt P03372); assay: qHTS assay to identify small molecule agonists of the estrogen receptor alpha (ER-alpha) signaling pathway in the presence of an antagonist (AID 1259383; calls by dose curve; further: top concentration of the series differs between compounds; nearly all actives have a fitted effect of over 15% in size)
Outline: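 Agonist-mode confirmation in the presence of the ER antagonist ICI-182,780 at 10.0nM final. Breast-derived VM7Luc4E2 reporter cells were exposed to compounds for 22hr, and ERE-driven luciferase was quantified by luminescence.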

[17] = qHTS assay to identify small molecule agonists or antagonists of the thyroid stimulating hormone receptor (TSHR) signaling pathway - wild type cell line counter screen (AID 1259384; calls by dose curve)
Outline: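 Counter screen in untransfected Hek293: compounds (15-point titration, triplicate) plus phosphodiesterase inhibitor Ro20-1724 added after 18 h plating; 30 min RT. Intracellular cAMP via competitive d2/cryptate immunoassay, 1 h incubation.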

[18] = qHTS assay to identify small molecule antagonists of the estrogen receptor alpha (ER-alpha) signaling pathway using the BG1 cell line in the presence of 0.1 nM 17-beta-estradiol - cell viability counter screen (AID 1259241); further: nearly all actives have a fitted effect of over 40% in size
Outline: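 Following 5 days in phenol red-free medium with charcoal-stripped serum, VM7Luc4E2 cells received test compounds alongside 0.1 nM 17beta-estradiol (final) at 37C for 22 hr. Live cells were then quantified via protease-substrate fluorescence.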

[19] = qHTS assay to identify small molecule agonists of the androgen receptor (AR) signaling pathway in the presence of an antagonist - cell viability counter screen (AID 1259379); further: nearly all actives have a fitted effect of over 25% in size; further: potency means the concentration at half of the fitted maximal effect
Outline: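 Cytotoxicity is assessed by CellTiter-Fluor in MDA-kb2 cells carrying an MMTV-driven luciferase reporter. Cells receive 3.0uM nilutamide plus compounds at 15 concentrations and incubate 16 hr at 37C without CO2 before fluorescence reading.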

[20] = qHTS assay to identify small molecule phospholipidosis (PLD) inducers (AID 1259344; active means well fitted curve in the direction sought with a large enough effect; an effect the other way counts as inactive or inconclusive)
Outline: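 Phospholipid accumulation was scored by imaging: fixed, Hoechst-counterstained HepG2 cells stained with LipidTOX Red after 24 h compound exposure at 37 C. Read-outs were pit count and pit intensity per well or per cell, with amiodarone and DMSO controls.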

Measured: Potency

Nc1ccc(F)cc1F
not listed: [18] | [19] | [20]
inactive: all other assays above

CCCC(=O)OCc1ccccc1
not listed: [2] | [3] | [14] | [20]
inactive: all other assays above

C=CC(O)CCCCC (stereo not given)
inactive: [1] | [18] | [5] | [6] | [7] | [8] | [9] | [10] | [13] | [15] | [17]

Clc1cccc(C(c2ccc3nc[nH]c3c2)n2ccnc2)c1 (stereo not given)
not listed: [13] | [17] | [18]
inactive: all other assays above

Clc1nc2ccccc2nc1Cl
active: [19] 24.6 µM
not listed: [2] | [3] | [14] | [20]
inactive: all other assays above

CCOc1cc(OCC)c(C(C)=O)cc1OCC
active: [3] 26.8 µM | [7] 10.7 µM | [8] 8.48 µM
not listed: [10] | [13] | [18] | [19] | [20]
inactive: all other assays above

CC(=O)CC/C=C(\C)CC/C=C(\C)CC/C=C(\C)CCC=C(C)C
not listed: [2] | [3] | [4] | [14] | [16] | [17]
inactive: all other assays above

CC(C)(C)c1ccc(CCC=O)cc1
not listed: [2] | [3] | [8] | [13] | [14] | [19] | [20]
inactive: all other assays above

CCCCCCCCCCCCN1CCOCC1
not listed: [3] | [13] | [14] | [18] | [20]
inactive: all other assays above

CCOC(OCC)OCC
not listed: [2] | [3] | [14] | [20]
inactive: all other assays above

O=C1C=CCCC1
not listed: [2] | [3] | [8] | [14] | [19] | [20]
inactive: all other assays above

Cc1cccc(C)c1NC(=O)CN1CCCC1
not listed: [2] | [3] | [4] | [14] | [16] | [19]
inactive: all other assays above

O=C(OCCOCCOCCOC(=O)c1ccccc1)c1ccccc1
not listed: [2] | [3] | [14] | [20]
inactive: all other assays above

CCCCCCCCCCCC(=O)OCC
not listed: [3] | [14] | [18] | [20]
inactive: all other assays above

CCCCOc1ccc(N)cc1
not listed: [2] | [3] | [8] | [14] | [16] | [20]
inactive: all other assays above

CCCCCCCCOCCCN
active: [10] 30.6 µM
not listed: [7] | [8] | [11] | [12] | [13] | [15] | [18] | [20]
inactive: all other assays above

CC(=O)c1ccc(Cl)c(Cl)c1Cl
not listed: [2] | [3] | [8] | [14] | [20]
inactive: all other assays above

NC(=O)c1ccccc1C(N)=O
active: [1] 49.2 µM | [13] 61.4 µM
not listed: [11] | [15] | [18] | [20]
inactive: all other assays above

COc1cccc([C@H](O)C2CCN(CCc3ccc(F)cc3)CC2)c1OC
active: [10] 54.5 µM
not listed: [2] | [3] | [8] | [13] | [14] | [19] | [20]
inactive: all other assays above
